Test results as given in PubChem BioAssay (EPA / NIEHS).
Inconclusive results are not listed. The source made the active and inactive calls. Rule for the calls, unless noted: active = hit-call score of the fitted dose curve at least 0.9, where 1 is the maximum; inconclusive = response in the unintended direction; inactive = score below 0.9.

How the values were obtained:
[1] = target: Cellular tumor antigen p53 (Homo sapiens) (UniProt P04637); experiment: TOX21_p53_BLA_p2_ratio: Tox21 HCT-116 p53 Agonism Beta-lactamase Assay, Ratio, Phase 2 (AID 2283592)
Sequence of Cellular tumor antigen p53 (Homo sapiens) (P04637 whole entry, looked up): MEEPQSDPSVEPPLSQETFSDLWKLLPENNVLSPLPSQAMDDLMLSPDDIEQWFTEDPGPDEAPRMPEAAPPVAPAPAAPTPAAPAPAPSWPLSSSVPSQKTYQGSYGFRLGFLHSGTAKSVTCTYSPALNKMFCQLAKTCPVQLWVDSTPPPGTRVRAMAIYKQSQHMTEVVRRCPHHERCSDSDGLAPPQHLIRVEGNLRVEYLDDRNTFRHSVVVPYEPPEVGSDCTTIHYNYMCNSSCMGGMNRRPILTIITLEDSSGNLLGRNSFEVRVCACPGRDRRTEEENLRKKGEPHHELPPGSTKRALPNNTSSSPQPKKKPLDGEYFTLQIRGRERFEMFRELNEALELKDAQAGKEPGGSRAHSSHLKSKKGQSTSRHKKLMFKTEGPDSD
Procedure, shortened: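 Cleaved-to-uncleaved substrate ratio (460 vs 530 nm) measured in HCT116 cells with an inducible beta-lactamase reporter linked to p53 activity. Compounds incubated 16 h at 37C before 2 h room-temperature CCF4-AM loading.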

[2] = target: Cellular tumor antigen p53 (Homo sapiens) (UniProt P04637); experiment: TOX21_p53_BLA_p3_ratio: Tox21 HCT-116 p53 Agonism Beta-lactamase Assay, Ratio, Phase 3 (AID 2283596)
Procedure, shortened: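 Cells were seeded at 4000/well, rested 5 h at 37C, then dosed with DMSO compound solutions (217-fold dilution) for 16 h. CCF4-AM substrate was loaded for 2 h at room temperature, and the 460/530 nm emission ratio was fitted for gain of signal versus DMSO.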

[3] = target: Cellular tumor antigen p53 (Homo sapiens) (UniProt P04637); experiment: TOX21_p53_BLA_p5_ratio: Tox21 HCT-116 p53 Agonism Beta-lactamase Assay, Ratio, Phase 5 (AID 2283599)
Procedure, shortened: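 HCT-116 p53-bla cells (4000/well) plated 5 h, dosed with compound (217-fold DMSO dilution) for 16 h at 37 C; CCF4-AM substrate 2 h at room temperature. Activity is the 460/530 nm emission ratio (405 nm excitation), fitted in gain-of-signal direction versus DMSO.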

[4] = target: Cellular tumor antigen p53 (Homo sapiens) (UniProt P04637); experiment: TOX21_p53_BLA_p4_ratio: Tox21 HCT-116 p53 Agonism Beta-lactamase Assay, Ratio, Phase 4 (AID 2283601)
Procedure, shortened: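 HCT-116 p53 beta-lactamase reporter cells (4000/well) preincubated 5 h, then compound (217-fold dilution of DMSO stock) for 16 h at 37C. CCF4-AM substrate added 2 h at room temperature; 460/530 nm emission ratio fitted upward versus DMSO.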

[5] = TOX21_p53_BLA_p5_viability: Viability Assessment in the Tox21 HCT-116 p53 Agonism Beta-lactamase Assay, Phase 5 (AID 2283600)
Procedure, shortened: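 Viability is taken from cellular ATP content, measured by luciferase luminescence in the same wells after the beta-lactamase ratio read. Cells are seeded at 4000 per well and exposed to DMSO-dissolved compounds, diluted 217-fold, for 16 h.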

[6] = CCTE_Harrill_HTTr_Viability_MCF7: CCTE's 6-hour Cell Viability Assessment for the High-Throughput Transcriptomics (HTTr) Platform, in MCF-7 cells cultured in DMEM + 10% fetal bovine serum, Harrill Lab (AID 2284010; active = hit-call score of the fitted dose curve at least 0.9, where 1 is the maximum; inactive = score below 0.9)
Procedure, shortened: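 Eight-point concentration series, six-hour exposure. Propidium iodide exclusion imaged to assess membrane integrity as a cytotoxicity readout; bidirectional fitting was done with DMSO as negative control and activity baseline.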

[7] = CCTE_Harrill_HTTr_Apoptosis_MCF7: CCTE's 6-hour Apoptosis Assessment for the High-Throughput Transcriptomics (HTTr) Platform, in MCF-7 cells cultured in DMEM + 10% fetal bovine serum, Harrill Lab (AID 2284011; active = hit-call score of the fitted dose curve at least 0.9, where 1 is the maximum; inactive = score below 0.9)
Procedure, shortened: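 Cells are dosed with test chemicals at eight concentrations and imaged 6 hours later for caspase-3/7 activity using a green fluorogenic detection reagent. Activity is fitted in both directions against DMSO controls.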

[8] = CCTE_Harrill_HTTr_CellCount_MCF7: CCTE's Cell Proliferation Assessment for the High-Throughput Transcriptomics (HTTr) Platform, Harrill Lab (AID 2284012);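 note: count of Hoechst-stained nuclei per well by high-content imaging in MCF-7 cells; cells exposed to compound for six hours; intended direction is loss of nuclei count meaning fewer cells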
Procedure, shortened: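 For this full-screen endpoint, MCF-7 cultures received eight compound dilutions for six hours. Well nuclei counts from Hoechst imaging were analyzed relative to DMSO.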

[9] = TOX21_TRB_BLA_Antagonist_Followup_viability: Viability Assessment in the Tox21 Thyroid Hormone Receptor beta Antagonism Beta-lactamase (BLA) Follow-Up Assay (AID 2283961)
Procedure, shortened: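 Cytotoxicity is measured in parallel with the antagonist-mode TRβ beta-lactamase screen, using ATP-coupled luciferase luminescence. Engineered HEK293T cells are treated for 18 h with 11-point compound series in triplicate.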

Measured: AC50

CC1=NN(c2ccc(C(=O)O)cc2)C(=O)C1
inactive: [1] | [2] | [3] | [4]

COC(=O)Nc1nc2ccc(C(=O)c3ccccc3)cc2[nH]1
inactive: [2] | [3] | [4]
active: [1] 192 nM

CN1CCCN(C(c2ccccc2)c2ccc(Cl)cc2)CC1 (stereo unspecified)
inactive: [1] | [2] | [3] | [5] | [4]

CCCCCCCC/C=C\CCCCCCCC(=O)OC
not listed: [9]
inactive: all other assays above

NC(=O)c1ccccc1[N+](=O)[O-]
inactive: [1] | [2] | [3] | [4]

O=C(O)[C@H]1CN(C/C=C/P(=O)(O)O)CCN1
inactive: [1] | [2] | [5] | [4]

C#C[C@]1(O)CC[C@H]2[C@@H]3CCC4=CC(=O)CC[C@@H]4[C@H]3C(=C)C[C@@]21CC
inactive: [1] | [2] | [3] | [4] | [9]

NS(=O)(=O)c1cc2c(cc1Cl)NC(Cc1ccccc1)NS2(=O)=O (stereo unspecified)
inactive: [1] | [2] | [5] | [4]

O=C(O)[C@H](O)c1ccccc1
inactive: [1] | [2] | [5] | [4]

N=C(N)c1ccccc1
inactive: [1] | [2] | [5] | [4]

NC(=O)Cc1cccc(C(=O)c2ccccc2)c1N
inactive: [1] | [2] | [4]

O=C(NCCCN1CCOCC1)c1ccc(Cl)cc1
inactive: [1] | [2] | [4]

NC(=O)c1ccc[n+]([C@@H]2O[C@H](COP(=O)([O-])OP(=O)(O)OC[C@H]3O[C@@H](n4cnc5c(N)ncnc54)[C@H](O)[C@@H]3O)[C@@H](O)[C@H]2O)c1
inactive: [1] | [2] | [3] | [4]
